Laboratory results from publication PMC4336329 (PLoS ONE, 2015).
Among all 310,000 compounds or so, about 2,200 (0.71%) showed an effect of 50% or more. Effects have a minus sign here. For the sample, strong results were picked, then their nearest neighbours and some compounds at random.

target: human ether-à-go-go-related gene (hERG) potassium channel (human, UniProt Q12809); assay: primary screen, population patch clamp on CHO cells stably expressing hERG; higher = less effect of the substance
Sequence (Q12809 whole entry, looked up): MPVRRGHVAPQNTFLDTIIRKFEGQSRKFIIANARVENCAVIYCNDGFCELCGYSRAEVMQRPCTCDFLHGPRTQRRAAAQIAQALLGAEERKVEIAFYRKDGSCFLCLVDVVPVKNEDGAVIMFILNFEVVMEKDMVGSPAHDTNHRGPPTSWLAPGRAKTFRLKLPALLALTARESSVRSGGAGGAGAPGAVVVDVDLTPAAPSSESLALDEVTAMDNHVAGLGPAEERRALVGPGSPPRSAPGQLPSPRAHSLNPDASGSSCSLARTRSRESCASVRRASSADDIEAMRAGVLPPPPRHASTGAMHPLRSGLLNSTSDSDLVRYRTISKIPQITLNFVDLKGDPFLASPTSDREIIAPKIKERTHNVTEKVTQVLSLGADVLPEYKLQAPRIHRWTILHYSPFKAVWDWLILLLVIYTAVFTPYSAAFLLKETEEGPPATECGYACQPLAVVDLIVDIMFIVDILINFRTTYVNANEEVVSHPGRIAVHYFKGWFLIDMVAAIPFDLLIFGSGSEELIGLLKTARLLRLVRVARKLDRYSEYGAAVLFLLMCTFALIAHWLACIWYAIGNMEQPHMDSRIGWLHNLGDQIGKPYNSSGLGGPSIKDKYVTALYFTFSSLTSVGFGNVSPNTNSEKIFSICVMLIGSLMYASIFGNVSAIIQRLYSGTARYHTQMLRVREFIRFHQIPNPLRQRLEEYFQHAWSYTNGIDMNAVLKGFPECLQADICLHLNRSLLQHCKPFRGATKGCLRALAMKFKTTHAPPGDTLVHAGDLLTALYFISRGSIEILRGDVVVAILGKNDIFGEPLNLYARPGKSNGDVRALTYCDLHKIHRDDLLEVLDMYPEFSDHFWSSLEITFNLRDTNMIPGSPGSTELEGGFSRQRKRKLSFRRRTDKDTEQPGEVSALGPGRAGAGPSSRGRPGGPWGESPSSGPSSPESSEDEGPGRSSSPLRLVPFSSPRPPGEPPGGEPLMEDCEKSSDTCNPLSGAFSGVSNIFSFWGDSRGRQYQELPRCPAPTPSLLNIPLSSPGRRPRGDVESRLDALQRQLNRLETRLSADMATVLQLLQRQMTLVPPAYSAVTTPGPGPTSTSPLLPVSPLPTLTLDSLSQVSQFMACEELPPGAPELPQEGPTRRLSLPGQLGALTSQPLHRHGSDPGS

Going from `NC(=O)C1(c2ccccc2)CCC(=O)N1c1ccccc1` (stereo not shown) to `O=C(CCCc1ccccc1)c1ccccc1`, the “hERG current change (%, negative = inhibition) at 1uM” value rises from 14.8% to 19.4%.

Compared with `CCN(CC(=O)NCc1cccnc1)S(=O)(=O)c1ccc(OC)cc1`, `COc1ccc(S(=O)(=O)N(CC(=O)NCc2cccnc2)Cc2ccccc2)cc1` is lower in “hERG current change (%, negative = inhibition) at 1uM” value: 0.0713% for the first, -51.2% for the second.

First: O=C(CN(Cc1ccccc1)S(=O)(=O)c1ccc(F)cc1)NCc1cccnc1
Second: Cc1ccc(S(=O)(=O)N(CC(=O)NCc2cccnc2)c2ccc(F)cc2)cc1
The “hERG current change (%, negative = inhibition) at 1uM” value of the first is higher: -31.9% for the first, -38.1% for the second.

Compared with `CCOc1ccc(N(CC(=O)NCc2ccccc2)S(=O)(=O)c2ccc(C)cc2)cc1`, `CCOc1ccc(S(=O)(=O)N(CC(=O)NCc2ccncc2)c2ccc(C)cc2)cc1` is lower in “hERG current change (%, negative = inhibition) at 1uM” value: 6.54% for the first, -14.6% for the second.

First: O=C(CN(C1CCCCC1)S(=O)(=O)c1ccccc1)NCc1cccnc1
Second: Cc1ccc(S(=O)(=O)N(CC(=O)NCc2cccnc2)C2CCCCC2)cc1
The “hERG current change (%, negative = inhibition) at 1uM” value of the first is higher: 5.52% for the first, -30.3% for the second.

Compared with `CCOc1ccc(S(=O)(=O)N(CC(=O)NCc2cccnc2)c2ccc(F)cc2)cc1`, `CCOc1ccc(N(CC(=O)NCc2cccnc2)S(=O)(=O)c2ccc(F)cc2)cc1` is higher in “hERG current change (%, negative = inhibition) at 1uM” value: -67.2% for the first, 7.16% for the second.

Going from `O=C(CN(C1CCCCC1)S(=O)(=O)c1ccc(Cl)cc1)NCc1cccnc1` to `CCOc1ccc(S(=O)(=O)N(CC(=O)NCc2cccnc2)c2ccc(C)cc2)cc1`, the “hERG current change (%, negative = inhibition) at 1uM” value rises from -60.6% to -52.4%.

Compared with `C[C@H]1CN=C(N(C)C)N1CCC1CCCCC1`, `COc1ccc(-n2c(NCCN(C)C)nc3sc4c(c3c2=O)CCCCC4)cc1` is lower in “hERG current change (%, negative = inhibition) at 1uM” value: 13.6% for the first, -69.4% for the second.

Going from `CN(CC(=O)Nc1cccc(S(=O)(=O)NC2=NCCCCC2)c1)Cc1ccc(C(C)(C)C)cc1.O=C(O)C(=O)O` to `CCN(CC)S(=O)(=O)c1ccc(C(=O)Nc2c3c(nn2C(C)(C)C)CS(=O)(=O)C3)cc1`, the “hERG current change (%, negative = inhibition) at 1uM” value falls from 12.9% to 5.04%.

First: CCN1CCN(S(=O)(=O)c2cc(OC)ccc2OC)CC1
Second: Cc1ccc(S(=O)(=O)N2CCN(c3ccccc3)CC2)cc1C
The “hERG current change (%, negative = inhibition) at 1uM” value of the first is higher: 19% for the first, 12.5% for the second.

Compared with `c1ccc(CSc2nnc3c(n2)OC(c2ccco2)Nc2ccccc2-3)cc1` (stereo not shown), `CCc1ccccc1NC(=O)/C(=C/c1ccccc1)c1ccccc1` is lower in “hERG current change (%, negative = inhibition) at 1uM” value: 14.9% for the first, -4.2% for the second.

Going from `COC(=O)c1sc(Nc2ccccc2)nc1C` to `COc1ccccc1C(=O)Nc1nnc(S(=O)(=O)N2CCC(C)CC2)s1`, the “hERG current change (%, negative = inhibition) at 1uM” value falls from 13.5% to 12.4%.

Compared with `C/C(N)=C(/C#N)C(=O)CSc1nc2cc(Cl)ccc2s1`, `NC(=O)CCCn1c(C(=O)c2ccc(Cl)cc2)c2ccc([N+](=O)[O-])cc2[n+]1[O-]` is lower in “hERG current change (%, negative = inhibition) at 1uM” value: -7.65% for the first, -58.2% for the second.

Going from `C/C(=N\O)c1ccc2c(c1)OCCO2` to `CC(=O)c1ccc2c(c1)OCCOCCOCCO2`, the “hERG current change (%, negative = inhibition) at 1uM” value falls from 12.6% to 12.3%.

First: C/C(=N/O)c1ccc2c(c1)OCCOCCOc1cc(/C(C)=N/O)ccc1OCCOCCO2
Second: CC(=O)c1ccc2c(c1)OCCOCCOc1ccc(C(C)=O)cc1OCCOCCO2
The “hERG current change (%, negative = inhibition) at 1uM” value of the first is higher: -79.7% for the first, -84.8% for the second.

First: CC(=O)c1ccc2c(c1)OCCOCCOc1ccccc1OCCOCCO2
Second: CC(=O)[O-].[K+].c1ccc2c(c1)OCCOCCOc1ccccc1OCCOCCO2
The “hERG current change (%, negative = inhibition) at 1uM” value of the first is lower: -82.5% for the first, -80.7% for the second.

First: c1ccc2c(c1)OCCOCCOCCOCCOc1ccccc1OCCOCCOCCO2
Second: O=C(O)c1ccc2c(c1)OCCOCCOCCOCCOCCO2
The “hERG current change (%, negative = inhibition) at 1uM” value of the first is higher: -11.5% for the first, -12.4% for the second.

Going from `O=C(c1ccccc1)c1ccc2c(c1)OCCOCCOCCO2` to `c1ccc2c(c1)OCCOCCOCCO2`, the “hERG current change (%, negative = inhibition) at 1uM” value rises from 8.88% to 13.2%.

First: CC(=O)c1ccc2c(c1)OCCOCCOCCOCCO2
Second: CC(=O)c1ccc2c(c1)OCCOCCOCCOCCOCCO2
The “hERG current change (%, negative = inhibition) at 1uM” value of the first is higher: -3.2% for the first, -11.8% for the second.

Going from `CN1CCN(C2=C(Cl)C(=O)N(CCc3ccccc3)C2=O)CC1` to `Cc1ccc(S(=O)(=O)N2CCN(c3ccccc3)CC2)cc1C(N)=O`, the “hERG current change (%, negative = inhibition) at 1uM” value falls from 17.7% to -52%.

Compared with `Cc1cc(C)c[n+](-c2nc3ccccc3nc2[N-]S(=O)(=O)c2cccs2)c1`, `COCCn1nnnc1C(c1ccc(OC)c(OC)c1)N1CCN(c2nc3ccccc3s2)CC1` (stereo not shown) is higher in “hERG current change (%, negative = inhibition) at 1uM” value: 2.45% for the first, 2.83% for the second.

First: COC(=O)c1ccccc1NC(=O)CNc1cc(Cl)ccc1N1CCOCC1
Second: O=C1CC(Nc2ccc(N3CCOCC3)cc2)C(=O)N1c1ccccc1F (stereo not shown)
The “hERG current change (%, negative = inhibition) at 1uM” value of the first is lower: -0.671% for the first, 3.19% for the second.

Compared with `CCC(=O)Nc1cccc(C(=O)Nc2nccs2)c1`, `CC(C)OC(=O)c1ccc(NC(=O)c2ccco2)cc1` is lower in “hERG current change (%, negative = inhibition) at 1uM” value: 8.98% for the first, 6.19% for the second.

Going from `CN1CCC(=NNC(=O)c2ccc(N(Cc3ccccc3Cl)S(C)(=O)=O)cc2)CC1` to `Cc1ccc(S(=O)(=O)N2CCN(c3ccccc3)CC2)cc1C(=O)NC1CCCCC1`, the “hERG current change (%, negative = inhibition) at 1uM” value rises from 6.54% to 10.8%.

Compared with `Cc1ccc(OCC(=O)NC(=S)Nc2ccc(Br)c(C)n2)cc1`, `CCN1C(=O)[C@H]2[C@@H](c3ccc(-c4ccc(OC)cc4)cc3)N3CCC[C@@]3(C(=O)OC)[C@H]2C1=O.O=C(O)C(F)(F)F` is higher in “hERG current change (%, negative = inhibition) at 1uM” value: 5.89% for the first, 11.6% for the second.

Going from `CCN(CCCC(=O)c1ccc(F)cc1)CCc1ccccc1.Cl` to `O=C(CCCC(=O)c1ccc(F)cc1)c1ccc(F)cc1`, the “hERG current change (%, negative = inhibition) at 1uM” value rises from -86.5% to 5.62%.

Compared with `COCCN(C(=O)c1csnn1)C(C(=O)NC1CCCC1)c1ccccc1F` (stereo not shown), `CCOc1ccc(CNC(=O)C2CCCN(c3nnc(C)c4c(C)n(-c5ccccc5)nc34)C2)cc1` (stereo not shown) is lower in “hERG current change (%, negative = inhibition) at 1uM” value: 12.6% for the first, 8.87% for the second.

Going from `COc1ccc(-n2c(NN)nc3sc4c(c3c2=O)CCCC4)cc1` to `CN(C)CCNc1nc2sc3c(c2c(=O)n1-c1ccc(F)cc1)CCCCC3`, the “hERG current change (%, negative = inhibition) at 1uM” value rises from -9.75% to 6.73%.

First: CC1(C)CC(NC(=O)C2CCN(S(=O)(=O)c3ccc(F)cc3)CC2)CC(C)(C)N1
Second: COc1cccc(S(=O)(=O)NCC(=O)N2CCCCCC2)c1
The “hERG current change (%, negative = inhibition) at 1uM” value of the first is lower: 16.9% for the first, 25% for the second.

Compared with `CCOC(=O)C1(Cc2ccc(Cl)cc2)CCN(C(=O)C2=NNC(=O)CC2)CC1`, `O=C1CCC(C(=O)N2CCC(CO)(Cc3ccc(Cl)cc3)CC2)=NN1` is higher in “hERG current change (%, negative = inhibition) at 1uM” value: -61.2% for the first, 2.9% for the second.

First: CCOC(=O)C1(Cc2cccc(OC)c2)CCCN(Cc2nccn2CC)C1 (stereo not shown)
Second: CCOC(=O)C1(Cc2ccccc2)CCN(Cc2nccn2CC)CC1
The “hERG current change (%, negative = inhibition) at 1uM” value of the first is lower: -13.5% for the first, 8.81% for the second.

Going from `CCOC(=O)C1(Cc2ccc(Cl)cc2)CCN(Cc2ccon2)CC1` to `CCOC(=O)C1(Cc2ccc(Cl)cc2)CCN(Cc2cnc(N)nc2)CC1`, the “hERG current change (%, negative = inhibition) at 1uM” value falls from 5.86% to -60.6%.

Going from `CCOC(=O)C1(Cc2ccc(Cl)cc2)CCN(Cc2nccn2CC)CC1` to `CCOC(=O)C1(Cc2ccc(Cl)cc2)CCN(C(=O)c2cscn2)CC1`, the “hERG current change (%, negative = inhibition) at 1uM” value rises from -57% to -12.4%.

Going from `CCOC(=O)C1(Cc2cccc(OC)c2)CCN(Cc2cnc(N)nc2)CC1` to `Cc1cc(C(C)(C)C)ccc1OCCOCCN1CCCC1`, the “hERG current change (%, negative = inhibition) at 1uM” value falls from 5.79% to -0.816%.

First: N#C/C(=C/c1ccc(N2CCCCCC2)o1)c1ccc(F)cc1
Second: [Cl-].[NH3+]CCCn1c(C(=O)c2ccc(Cl)cc2)c2ccc([N+](=O)[O-])cc2[n+]1[O-]
The “hERG current change (%, negative = inhibition) at 1uM” value of the first is higher: 16.2% for the first, -47.1% for the second.

Going from `Cc1cc(C)c(S(=O)(=O)N2CCCCC2CCNC(=O)C(=O)NCCN2CCOCC2)c(C)c1` (stereo not shown) to `Cc1ccc(S(=O)(=O)Cn2nnnc2C(CC(C)C)N2CCN(C(=O)c3ccco3)CC2)cc1.Cl` (stereo not shown), the “hERG current change (%, negative = inhibition) at 1uM” value rises from 6.75% to 7.63%.

Going from `Cc1cc(C(C)(C)C)ccc1OCCN(C)C` to `Cc1cc(C(C)(C)CC(C)(C)C)ccc1OCCOCC[N+](C)(C)Cc1ccccc1.[Cl-]`, the “hERG current change (%, negative = inhibition) at 1uM” value falls from -15.1% to -62%.

First: C=CCNc1nc(C(=O)OCC(=O)Nc2cc(S(C)(=O)=O)ccc2Cl)cs1
Second: Cc1ccc(C(=O)c2c3ccc([N+](=O)[O-])cc3[n+]([O-])n2CCCC(N)=O)cc1
The “hERG current change (%, negative = inhibition) at 1uM” value of the first is higher: 4.15% for the first, -11.4% for the second.

First: Nc1c(Cl)cc(C(=O)c2c3ccc(C(F)(F)F)cc3[n+]([O-])n2CCC[NH3+])cc1Cl.[Cl-]
Second: NC(=O)CCCn1c(C(=O)c2cc(Cl)c(N)c(Cl)c2)c2ccc(C(F)(F)F)cc2[n+]1[O-]
The “hERG current change (%, negative = inhibition) at 1uM” value of the first is lower: -37.3% for the first, 5.14% for the second.

Going from `Cc1ccc(C(=O)c2c3ccc(C(F)(F)F)cc3[n+]([O-])n2CCC(N)=O)cc1` to `Cc1ccc(C(=O)c2c3ccc(C(F)(F)F)cc3[n+]([O-])n2CCCC(N)=O)cc1`, the “hERG current change (%, negative = inhibition) at 1uM” value falls from -28.8% to -39%.

First: [Cl-].[NH3+]CCCn1c(C(=O)c2ccc(Cl)cc2)c2ccc(C(F)(F)F)cc2[n+]1[O-]
Second: NC(=O)CCCn1c(C(=O)c2ccc(Cl)cc2)c2ccc(C(F)(F)F)cc2[n+]1[O-]
The “hERG current change (%, negative = inhibition) at 1uM” value of the first is lower: -80.9% for the first, -80.1% for the second.

Compared with `Nc1c(Cl)cc(C(=O)c2c3ccc([N+](=O)[O-])cc3[n+]([O-])n2CCC[NH3+])cc1Cl.O=C([O-])C(F)(F)F`, `Cc1ccc(C(=O)c2c3ccc([N+](=O)[O-])cc3[n+]([O-])n2CCC[NH3+])cc1.O=C([O-])C(F)(F)F` is lower in “hERG current change (%, negative = inhibition) at 1uM” value: 1.56% for the first, -14.7% for the second.

With `Cc1ccc(C(=O)c2c3ccc(C(F)(F)F)cc3[n+]([O-])n2CCC[NH3+])cc1.O=C([O-])C(F)(F)F` the “hERG current change (%, negative = inhibition) at 1uM” value was -64.4%.
